Assay outcomes (PubChem)
In the library only some 2.2% were active in any assay of this set; here they are far more common.
Efflux pump inh = blocks antifungal efflux pumps in multiplex yeast assay. S. cerevisiae Candida pump triplex, Nile Red efflux. inhibition, % at 10 µM. 330,000 compounds, 0.44% hits. AID 485275;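 active means plate passing quality check with inhibition over a set limit, or well fluorescence over plate mean plus 4 SD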;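 further: Nile Red retained in pooled yeast measured as flow cytometry median fluorescence; 0% = buffer negative control and 100% = Enniatin B positive control; higher means more Nile Red kept so more efflux inhibition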
sPLA2-III inh = Inhibits HGIII-sPLA2 liposome hydrolysis, primary screen. Q9NZ20. QFRET BODIPY PC-A2 liposome hydrolysis, fluorescence. inhibition, % at 12.2 µM. 370,000 compounds, 0.56% hits. AID 743126;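 active means inhibition above mean plus 3 SD of compounds lying within the high and low control bounds, cut at about 19% in these data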;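 further: 0% = median of test compound wells and 100% = no enzyme DMSO wells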
Target sequence (Q9NZ20 whole entry, looked up): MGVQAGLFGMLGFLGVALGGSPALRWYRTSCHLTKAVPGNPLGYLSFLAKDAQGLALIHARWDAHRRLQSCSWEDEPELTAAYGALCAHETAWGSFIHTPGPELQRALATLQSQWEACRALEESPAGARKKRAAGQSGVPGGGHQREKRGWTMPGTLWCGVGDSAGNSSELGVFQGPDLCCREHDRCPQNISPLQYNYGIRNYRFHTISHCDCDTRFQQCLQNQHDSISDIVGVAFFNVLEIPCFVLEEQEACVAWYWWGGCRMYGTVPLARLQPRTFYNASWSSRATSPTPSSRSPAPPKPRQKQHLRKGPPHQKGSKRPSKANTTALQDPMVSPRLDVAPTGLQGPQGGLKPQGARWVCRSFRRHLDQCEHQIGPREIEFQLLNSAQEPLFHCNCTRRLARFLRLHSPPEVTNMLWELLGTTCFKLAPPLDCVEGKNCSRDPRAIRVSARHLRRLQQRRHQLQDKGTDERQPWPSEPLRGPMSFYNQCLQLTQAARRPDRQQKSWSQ
SKN-1 inh = blocks SKN-1 activity in C. elegans; C. elegans VP596 Pgst-4::GFP/RFP ratio, acrylamide-induced, 24 h; inhibition, % at 21.8 µM; 360,000 compounds, 0.49% hits; AID 624304;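 active means interference check ratio from 0.5 to 1.5 plus GFP to RFP signal ratio inhibition reaching or exceeding a fixed threshold, cut at about 30% in these data, passing the limit was not always enough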
Mot1-301 SUMO = blocks SUMOylation pathway, rescuing yeast Mot1-301 growth. S. cerevisiae Mot1-301 growth rescue, ATP luminescence, 38.5C; percent above DMSO median, 100 means doubled. growth rescue, % at 18.8 µM. 320,000 compounds, 1% hits;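 active means every valid replicate shows activation above 250% relative to neutral control wells; inactive means the rest, any valid replicate at or below 250%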;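 further: OY570 slx delta 5 strain wells were the positive control but not used for scaling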
Active calls of the source: *; x = not tested or not shown; + = active, no number.

SMILES	Efflux pump inh	sPLA2-III inh	SKN-1 inh	Mot1-301 SUMO
Cc1cc([N+](=O)[O-])cnc1NC(C)c1ccccc1 (centres undefined)	0.2	-1.3	-12.6	330.1*
Cc1ccc(C)c(-n2c(CNC(=O)c3ccco3)nnc2SCC(=O)N2CCc3ccccc32)c1	0.1	0.5	39.0*	126.1
Cc1ccc(C(=O)NC2CCCCN(C)C2=O)c(C)c1 (centres undefined)	x	3.6	x	x
N#Cc1cnc(SCC(=O)Nc2ccccc2C(F)(F)F)nc1N	-0.4	-3.1	-21.4	4.7
COC(=O)/C(=C\c1ccc(O)cc1)c1nc2ccccc2[nH]1	0.2	-5.3	15.1	-22.1
COC(=O)C1=CN(c2ccc(Oc3ccccc3)cc2)C(N)=C(C#N)C1c1cccc(OC)c1OC (centres undefined)	x	10.5	3.2	x
CCOC(=O)C1CCN(C(=O)c2cc3ccccc3oc2=O)CC1	0.3	0.5	-13.0	321.6
COc1ccc(-c2nn(CC(=O)Nc3ccc(Cl)c(Cl)c3)c(=O)c3ccccc23)cc1	-0.2	0.1	38.5*	589.6
CNC(=O)c1c(NC(=O)c2ccc(N3C(=O)CCC3=O)cc2)sc2c1CCC(C)C2 (centres undefined)	0.0	6.7	40.6*	-15.5
CCCC(C(=O)NCC1CCCO1)N(Cc1ccccc1)C(=O)CNS(=O)(=O)c1ccccc1 (centres undefined)	-0.2	-4.8	41.9*	-19.6
CC(=O)C1=C(C)N(CC(C)C)C(=S)NC1c1ccc(Br)cc1 (centres undefined)	x	3.2	x	x
CCN(CC)P(=O)(c1ccccc1)c1c(C)nc2ccccn12 (centres undefined)	0.0	-2.8	0.0	276.0*
O=C1c2cccc(NCCNCCO)c2C(=O)c2cccc(NCCNCCO)c21	x	30.0*	83.6	x
CCOc1ccc(S(=O)(=O)Nc2ccc3c(c2)c2c(n3S(=O)(=O)c3ccc(OCC)cc3)CCCC2=O)cc1	-2.5	-0.1	x	876.9*
Cc1ccc(NS(=O)(=O)c2ccc(OCC(=O)N3CCOCC3)cc2)cc1	0.1	-9.1	4.6	-0.1
COCCN(C(=O)COC(=O)CSc1ccccc1)c1c(N)n(Cc2ccccc2)c(=O)[nH]c1=O	0.2	-0.9	-7.9	355.7*
C=CCSc1nnc2nc3c(nn12)c1cc(C)ccc1n3CC=C	-0.1	3.9	38.1*	4.1
C=CCc1ccccc1OCC(=O)NNC(=S)NCc1ccccc1	0.2	-11.1	2.6	-6.8
O=C(c1cc(COc2ccc(F)cc2Cl)on1)N1CCCCCC1	0.0	-8.3	38.2*	x
FC(F)(F)C1=CC(c2ccc(Cl)cc2)=NCCN1	-0.2	5.3	36.1*	424.4
N#CCc1ccc(Oc2ncccn2)cc1	0.1	5.2	28.0	356.5*
CCc1nc2ccccc2c(C(=O)OCC(=O)N(CCOC)c2c(N)n(Cc3ccccc3)c(=O)[nH]c2=O)c1C	x	-6.9	41.1*	x
COc1ccc(C(=O)NCC(c2ccco2)N2CCc3ccccc32)c(OC)c1 (centres undefined)	-0.2	3.6	-15.3	150.6
O=C(NC(=S)Nc1ccccc1N1CCOCC1)c1ccc([N+](=O)[O-])cc1	0.0	17.2	4.7	-2.1
Cn1c2c(c(O)c(-c3ccccc3)c1=O)C(=O)CC(C)(C)C2	0.3	17.6	-9.2	-0.1
SMILES	Efflux pump inh	sPLA2-III inh	SKN-1 inh	Mot1-301 SUMO
O=C(N/C(=C/c1cccs1)C(=O)N1CCCCCC1)c1ccccc1	0.1	2.6	-9.8	5.0
CSc1ccccc1C(=O)OCC(=O)NCCN1C(=O)CSC1=O	0.0	7.7	4.5	-17.5
CC(C)OC(=O)CN1CCN(C2c3ccccc3-c3ccccc32)CC1	0.0	-3.6	38.2*	8.7
Cc1ccc(-n2nc3c(=O)n(CCCC(=O)NCCc4ccccc4)nc(C)c3c2C)cc1	0.3	12.2	13.3	5.8
O=C(CNC(=O)c1ccc(Br)o1)Nc1ccc(N2CCCCCC2)cc1	x	10.8	-1.5	x
Nc1[nH]c(C(=O)c2ccccc2)c(-c2cccc(C(F)(F)F)c2)c1C(=O)NCCc1c[nH]c2ccccc12	x	-53.5	x	x
O=c1c(/C=N/Nc2ccccc2)c(Sc2nnnn2-c2ccccc2)nc2ccccn12	x	1.8	35.8*	x
Cc1nn(CCO)c2ncc(C(=O)c3cc(F)ccc3O)cc12	0.0	-1.1	0.3	63.3
O=C(c1ccco1)N1CCN(C2c3ccccc3-c3ccccc32)CC1	0.1	16.3	-3.2	15.2
Oc1ccc(CCc2c(F)cccc2F)c2cccnc12	x	16.4	x	x
O=C(CN(C(=O)c1csnn1)c1ccc(F)c(Cl)c1)NCc1ccc2c(c1)OCO2	0.0	1.8	1.1	2.7
O=C(NNC(=O)c1cc(Br)c(Br)s1)c1csc(N2CCOCC2)n1	-0.1	1.0	6.2	346.6*
COc1ccc2nc(SCC(=O)Nc3ccc(S(=O)(=O)N4CCCC4)cc3)c(C#N)cc2c1	0.4	-4.4	39.6*	0.7
CN(C)c1ccc(/C=C/c2ccc3ccccc3n2)cc1	0.2	x	58.3*	-39.2
CC(C)(C)c1cc(CCC(=O)NCC2CCCO2)cc(C(C)(C)C)c1O (centres undefined)	0.1	2.5	-17.2	298.0*
O=c1ccc2cc(S(=O)(=O)N3CCN(c4cc(Cl)ccc4Cl)CC3)ccc2o1	0.3	5.9	12.7	2.4
Cc1cnc(C(=O)OCC(=O)Nc2sc3c(c2C#N)CCC3)cn1	0.0	2.3	-2.1	-1.6
O=C(/C(=C\c1ccccc1)c1nc2ccccc2[nH]1)c1ccc(Cl)cc1	0.2	6.0	0.4	+
O=C(Nc1ccc2c(c1)CN(Cc1ccco1)CC2)C1CCCO1 (centres undefined)	0.0	-2.1	37.3*	1.2
CCOC(=O)c1c(C)[nH]c(C)c1C(=O)CSc1nc2ccccc2[nH]1	-0.1	-13.3	8.2	452.6*
CCCCCCCCC(=O)NNC(=O)c1c(O)c2ccccc2n(CCC)c1=O	0.0	7.3	4.1	311.6*
CCC1(c2ccccc2)ON(c2c(Br)cccc2Br)C1=O (centres undefined)	-0.1	4.0	-11.4	717.6*
O=C(NC1CCCC1)c1cnn2c(C(F)(F)F)cc(-c3ccco3)nc12	0.0	3.5	20.5	2.1
Cc1ccc(OCC(=O)NNC(=O)C(C)Sc2ncnc3sc(C)c(C)c23)cc1 (centres undefined)	0.0	-5.0	9.9	1.8
OC[C@H]1O[C@@H](c2nc(-c3ccc4[nH]ccc4c3)no2)[C@H](O)[C@@H](O)[C@H]1O	x	-3.4	-4.9	x
SMILES	Efflux pump inh	sPLA2-III inh	SKN-1 inh	Mot1-301 SUMO
CCCC[C@H]1C2CC(OC(=O)Nc3cccc(C#N)c3)C(C2)[C@H]2CCCCN21 (some centres undefined)	x	-0.6	x	x
C[C@H]1CN([C@@H](C)CO)C(=O)CCCn2cc(nn2)CO[C@@H]1CN(C)C(=O)Cc1ccccc1	x	6.7	-14.2	x
O=S(=O)(c1ccccc1Br)N1CCN(c2ncccn2)CC1	0.0	-5.0	8.9	17.5
CCCC1=NN2C(=N)/C(=C\c3ccc(SCc4ccco4)o3)C(=O)N=C2S1	0.4	x	43.8*	22.7
CCOC(=O)c1cc(-c2ccco2)nc2c1c(C)nn2-c1ccccc1	-0.2	3.8	39.5*	-2.4
O=C(NNc1nc2c(F)cccc2s1)C1COc2ccccc2O1 (centres undefined)	0.1	17.5	6.2	-5.8
COc1ccc(CCN(C)CCCN2CC(c3ccccc3)CC2=O)cc1OC (centres undefined)	-0.1	4.2	5.6	-14.1
CNC(CC(=O)c1ccc([N+](=O)[O-])cc1)C(Cl)(Cl)Cl (centres undefined)	9.4*	x	-8.7	-33.5
